Assay results as given in PubChem BioAssay AID1259397 (Fisher Drug Discovery Resource Center, 2018).
“And” between values parts separate entries of the source, which are not always exact repeats. Equal entries are not always repeated. The campaign covered roughly 130,000 compounds. About 230 (0.18%) were called active.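 The calls were made as follows: active = inhibition of cGAS enzyme activity at or above 60%; inactive = the rest.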 What follows is part of a selection rich in actives, with near analogues and random picks from the rest. A structure can be active in one record and inactive in another.

Target: Cyclic GMP-AMP synthase (Mus musculus) (UniProt Q8C6L5)
Sequence (Q8C6L5 whole entry, looked up): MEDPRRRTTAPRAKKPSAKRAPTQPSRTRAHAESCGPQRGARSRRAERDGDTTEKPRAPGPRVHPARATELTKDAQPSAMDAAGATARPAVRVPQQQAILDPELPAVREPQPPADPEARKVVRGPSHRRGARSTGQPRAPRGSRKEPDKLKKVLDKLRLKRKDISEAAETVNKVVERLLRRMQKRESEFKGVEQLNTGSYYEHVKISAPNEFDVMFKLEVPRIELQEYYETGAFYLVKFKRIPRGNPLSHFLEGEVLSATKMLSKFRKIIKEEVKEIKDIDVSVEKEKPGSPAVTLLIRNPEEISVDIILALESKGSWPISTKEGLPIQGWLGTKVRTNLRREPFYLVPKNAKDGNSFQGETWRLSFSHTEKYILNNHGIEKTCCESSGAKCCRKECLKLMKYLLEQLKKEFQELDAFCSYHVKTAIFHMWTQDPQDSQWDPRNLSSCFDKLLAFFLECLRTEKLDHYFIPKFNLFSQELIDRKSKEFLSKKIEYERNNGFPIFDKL
Assay: inhibitors of Mus musculus cyclic GMP-AMP synthase, initial high-throughput assay, cell-free, RapidFire MS (AID 1259397);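 also: enzyme stimulated by 45 bp dsDNA with ATP and GTP substrates; cGAMP share of summed cGAMP plus half ATP and half GTP signals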
Details: recombinant mouse cGAS, cGAMP by RapidFire MS; at 12.5 µM; stronger effect = higher value

Structure (SMILES) | inhibition
CCN(CC(=O)NC(C)(C)C)c1cc(Cl)nc(N)n1 | -6.72% (inactive)
COc1cccc(N(CN2C(=O)c3ccccc3C2=O)C(C)=O)c1 | 22.9% (inactive)
N#Cc1cccc(CN2CCN3C(C(=O)NCCCc4ccccc4)=COC3=NC2=O)c1 | -8.68% (inactive)
CCCCN(CCCC)C(=O)c1[nH]c(C)c(C(C)=O)c1C | -6.21% (inactive)
COc1ccc(CC(=O)OCc2cc(-c3ccc4c(c3)OCO4)on2)cc1OC | -7.02% (inactive)
O=[N+]([O-])c1cc(S(=O)(=O)C(F)(F)F)ccc1N1CCCC1 | -9.38% (inactive)
O=S(=O)(NCc1ccccc1)NCc1csc(-c2cnccn2)n1 | -34.7% (inactive)
O=C(O)CCCc1ccccc1 | 0.216% (inactive) and -7.46% (inactive) and -8.15% (inactive)
O=C1COCc2ccc(-c3cccnc3)cc2N1CC1CC1 | -11.8% (inactive)
CCOCC(O)CN1CCN(C(=O)Cn2ccccc2=O)CC1 (stereo not given) | -5.1% (inactive)
CCCN1C(=O)CCc2cc(NC(=O)COC)ccc21 | -1.31% (inactive)
Oc1c(Cl)cc(Cl)c(Cl)c1Cc1c(O)c(Cl)cc(Cl)c1Cl | 92.7% (active) and 36.7% (inactive)
COC(=O)NC(C)C(=O)NCc1cccnc1Oc1c(C)cccc1C (stereo not given) | -19.5% (inactive)
Cc1cc(C)n(CC2CCN(C(=O)C3CCN(S(C)(=O)=O)CC3)CC2)n1 | -6.54% (inactive)
CC(=O)Nc1ccc(Cl)c(C(=O)N(C)CCc2nc3ccccc3[nH]2)c1 | -12.1% (inactive)
CC(C)Oc1ccc(-c2cncn2C)cc1 | -19.6% (inactive)
CC(CCS(C)=O)NC(=O)Nc1ncc(-c2ccccc2)s1 (stereo not given) | -2.71% (inactive)
CCCOc1ccc(C(=O)NNC(=O)c2ccc[nH]c2=O)cc1 | 2.97% (inactive)
CC(=O)OC(OC(C)=O)c1coc2c(F)cccc2c1=O | 2.77% (inactive)
CC(C)(C)CN(CCO)Cc1ncc(C(C)(C)C)o1 | -4.58% (inactive)
CCNC(=O)C1(C)CCN(Cc2ccc(C(=O)OCC)o2)C1 (stereo not given) | -5.82% (inactive)
Cc1ccc(NC(=O)CN2Cc3ccccc3CC2C(N)=O)cc1 (stereo not given) | -6.79% (inactive)
Cn1nnnc1SCCNC(=O)c1ccc2oc(Cc3ccccc3)nc2c1 | 3.65% (inactive)
CN1C(=O)Cc2cc(-c3csc(CCN4CCCCC4)n3)ccc21 | -45.7% (inactive)
CCN(CC)C(=O)N1CCCC(C(=O)Nc2ccc(S(=O)(=O)C(F)F)cc2)C1 (stereo not given) | 6.42% (inactive)
CS(=O)(=O)c1ccc(CN2CCN3C(C(=O)N4CCOCC4)=COC3=NC2=O)cc1 | 62.5% (active)
CN1CCN2CCN(C(=O)c3cccc(N4CCNC4=O)c3)CC2C1=O (stereo not given) | -13.8% (inactive)
Cc1ccc(NC(=O)Cc2nc(-c3ccc4c(c3)CCO4)cs2)c(C)c1 | 4.73% (inactive)

Structure (SMILES) | inhibition
O=C(Nc1ccccc1Cl)C(=O)N1CCC2(CC1)C(=O)Nc1ccccc12 | -33.1% (inactive)
COc1cc(C=C2SC(=S)NC2=O)cc(Br)c1O | 12% (inactive)
COc1ccc(-n2c(C)nc3ccc(NC(=O)Nc4ccc(C)cc4C)cc3c2=O)cc1 | -11.4% (inactive)
O=C(CN1C(=O)NC2(CCCC2)C1=O)N1CCN(C(=O)c2cccs2)CC1 | -1.67% (inactive)
COC(=O)C[C@H]1[C@]2(C)C[C@@]34OC5(C)OC6(C(OC(C)=O)[C@@]3(OC(C)=O)[C@H]2OC(C)=O)C2CC(=O)O[C@@H](c3ccoc3)[C@]2(C)CCC6(O5)[C@]14C (stereo not given in full) | 1.62% (inactive)
Cn1ccnc1CN(C(=O)c1scc2c1CCCC2)C1CC1 | -27.6% (inactive)
CCC(=O)N1CCN(c2ccc(Cl)cc2NC(=O)c2cccs2)CC1 | -6.87% (inactive)
COC(=O)Cn1nc([N+](=O)[O-])n(CC(=O)OC)c1=O | -9.81% (inactive)
CCOc1cn2c(cc1=O)C(=O)N(CCNC(=O)c1ccc(C)cc1)CC2 | -4.57% (inactive)
COc1ccc(CCn2c(SCCO)nc3c2c(=O)n(C)c(=O)n3C)cc1 | -8.65% (inactive)
CCCNC(=O)C1(C)CCCN(Cc2c(C)nn(-c3ccccc3)c2C)C1 (stereo not given) | -6.24% (inactive)
CN(Cc1nc(-c2ccc(Br)s2)no1)c1nccs1 | -1.14% (inactive)
CCNC(=O)c1cc(Cl)ccc1NS(=O)(=O)c1cn[nH]c1 | -6.14% (inactive)
Cc1cc2nc3c(=O)[nH]c(=O)nc-3n(C[C@H](O)[C@H](O)[C@H](O)CO)c2cc1C | 87.9% (active)
COCCCn1c(C)c(C)n2c3c(=O)n(CC(C)C)c(=O)n(C)c3nc12 | -5.91% (inactive)
Cc1c(C(=O)NCc2cccc([N+](=O)[O-])c2)sc(=O)n1CCc1ccccc1 | -3.1% (inactive)
Cc1[nH]n2c(=O)c3c(nc2c1-c1cccc2ccccc12)CCCC3 | 1.14% (inactive)
C=CCSc1nc2ccccc2n1CCO | -7.69% (inactive)
O=C(O)CCCc1ccc(Br)s1 | 92.3% (active)
Cc1cc(C)n(C(=O)C(C)n2cc([N+](=O)[O-])cn2)n1 (stereo not given) | -19.7% (inactive)
CCN(Cc1ccccc1)C(=O)COC(=O)c1cccc(O)c1 | 5.18% (inactive)
NC(=O)Cn1nnc(-c2ccccc2Br)n1 | -12.5% (inactive)
Cc1ccc(NS(=O)(=O)c2ccccc2C(F)(F)F)cc1C | -9.68% (inactive)
C=Cc1c(C)c2[n-]c1=Cc1[n-]c(c(CC)c1C)C=c1[n-]c3c(c1C)C(O)=C(C(=O)O)C=3c1[n-]c(c(C)c1CCC(=O)O)C=2.[Cu] | 97.2% (active) and -3.92% (inactive)
CC(C)c1ccc2c(c1)CCCN2C(=O)CSC1CCS(=O)(=O)C1 (stereo not given) | -7.34% (inactive)
CC(C)C1CN(C(=O)CCn2cncn2)CCCN1Cc1ccc(F)cc1 (stereo not given) | -18% (inactive)
FC(F)C(F)(F)C(F)(F)C(F)(F)CNCc1ccco1 | 6.11% (inactive)
